PubChem BioAssay
Values without a mark were called inactive. The rule behind the calls is not given here.

Each compound was assayed against Pantothenate synthetase (Mycobacterium tuberculosis (strain ATCC 25618 / H37Rv)) (UniProt P9WIL5) (assay: Recombinant Mtb pantothenate synthetase (PanC) inhibitors, coupled enzyme, confirmatory (AID 375;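 note: 0% = full reaction with vehicle and 100% = no enzyme background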)). Conditions: coupled enzyme assay; at 10 µM, hits give high values.
Sequence of Pantothenate synthetase (Mycobacterium tuberculosis (strain ATCC 25618 / H37Rv)) (P9WIL5 whole entry, looked up): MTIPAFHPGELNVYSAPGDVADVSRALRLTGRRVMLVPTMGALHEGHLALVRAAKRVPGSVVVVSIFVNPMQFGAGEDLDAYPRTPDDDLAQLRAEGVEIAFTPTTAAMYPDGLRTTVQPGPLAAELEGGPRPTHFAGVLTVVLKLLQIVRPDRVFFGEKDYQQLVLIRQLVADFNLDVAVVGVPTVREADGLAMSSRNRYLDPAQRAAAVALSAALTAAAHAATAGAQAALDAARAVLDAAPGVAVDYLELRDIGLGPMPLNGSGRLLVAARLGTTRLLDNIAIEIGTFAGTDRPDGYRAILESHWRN

| Structure (SMILES) | inhibition [%] |
| --- | --- |
| CCOC(=O)CN1C2=NCCN2c2ccccc21 | 6 |
| COc1ccc(C2C3=C(CCCC3=O)Nc3nc(SCc4ccccc4)nn32)cc1OC (stereo not given) | 0 |
| O=C(COc1ccccc1)Nc1ccccc1N1CCN(c2ccccc2)CC1 | 2 |
| CS(=O)(=O)N(CC(=O)O)c1cccc(Cl)c1 | 3 |
| COc1ccc(NC(=O)CCNC(=O)Cn2ccc3ccccc3c2=O)c(OC)c1 | 0 |
| CCN1CCN(Cc2ccccc2NC(=O)Nc2ccc(C)cc2)CC1 | 3 |
| CCOC(=O)Cc1csc(/C(=N/O)C(N)=O)n1 | 3 |
| CC(n1cnnn1)C12CC3CC(CC(C3)C1)C2 (stereo not given) | 8 |
| Cn1c(=O)c2ccccc2n(Cc2ccccc2F)c1=O | 0 |
| CCOc1cc(NC(=O)c2ccco2)c(OCC)cc1NC(=O)COc1ccccc1C | 0 |
| Cc1nnc(SCc2cc(=O)[nH]c(N3CCCCC3)n2)s1 | 1 |
| Cc1cccn2c(=O)c3cc(C(=O)N4CCCc5ccccc54)n(C)c3nc12 | 0 |
| CCCOC(=O)/C(C(N)=NCc1ccccc1)=C(\O)OCCC | 0 |
| Cc1cc(-c2ccccc2)nc2cc(C(N)=O)nn12 | 12 |
| CC(C)CCNC(=O)C(c1cccs1)N(CC1CCCO1)C(=O)Cn1nnc2ccccc21 (stereo not given) | 0 |
| O=c1c2[nH]c3ccc(Cl)cc3c2ncn1Cc1ccccn1 | 0 |
| CC(=O)NC(CCS(C)(=O)=O)C(=O)Nc1cc(C)on1 (stereo not given) | 0 |
| CCOC(=O)N1CCN(C(=O)c2cccn3c(=O)c4sccc4nc23)CC1 | 0 |
| COC(=O)Nc1nc2ccc(Sc3ccccc3)cc2[nH]1 | 8 |
| CN(C)C(=O)CN(c1ccc(F)c(Cl)c1)S(C)(=O)=O | 5 |

| Structure (SMILES) | inhibition [%] |
| --- | --- |
| COc1cccc(NC(=O)CSc2nnc(Cc3cccn3C)n2-c2ccc(F)cc2)c1 | 4 |
| Cc1ccc(-c2nc(CS(=O)CC(=O)NCCN(CC(C)C)CC(C)C)c(C)o2)cc1 (stereo not given) | 4 |
| CC1=C(C(=O)OC(C)C)C(c2cccc(F)c2)n2ncnc2N1 (stereo not given) | 2 |
| Cc1ccc(N(C)C(=O)N2CCN(c3ccccn3)CC2)cc1 | 0 |
| Cn1c(=O)c2ncn(CC(=O)NCCOc3ccc(C(C)(C)C)cc3)c2n(C)c1=O | 0 |
| COc1ccc(-c2noc(-c3cc(Cl)ccc3Cl)n2)cc1OC | 2 |
| C=CCn1c(SCc2ccc3nonc3c2)nnc1-c1cccs1 | 7 |
| CC(C)OP(=O)(c1ccc(N(C)C)cc1)C(O)c1ccccc1F (stereo not given) | 0 |
| C=CCNc1nc2c(c(=O)n(C)c(=O)n2C)n1CCCCCC | 0 |
| CCC1CCCCN1C(=O)C1CC(c2cc(Cl)c(OC)cc2OC)=NO1 (stereo not given) | 1 |
| COc1ccc(CCNC(=O)CCN2C(=O)C3CC=CCC3C2=O)cc1OC (stereo not given) | 0 |
| Cc1cc(C)c(S(=O)(=O)Nc2cccnc2)c(C)c1 | 0 |
| COC(=O)CC(C(=O)Nc1cc(C(=O)OC)cc(C(=O)OC)c1)N1CCN(C)CC1 (stereo not given) | 3 |
| CC(C)CC1NC(=O)N(CC(=O)N2CCN(S(=O)(=O)c3ccc(Cl)cc3)CC2)C1=O (stereo not given) | 0 |
| COc1ccc(S(=O)(=O)N2CCCC(C(=O)N3CCCCCC3)C2)cc1 (stereo not given) | 6 |
| CCCN(CCC)CCNC(=O)c1cc2c(=O)n(C)c3ccccc3c2n1C | 0 |
| Cc1ccc(N2CC(C(=O)Nc3nnc(C)s3)CC2=O)cc1 (stereo not given) | 6 |
| CCOC(=O)c1c(NC(=O)Cn2c(C)nc3ccccc32)sc2c1CCC2 | 0 |
| CC(C)Cn1c(CN(Cc2ccccc2)Cc2ccccc2)nc2c1c(=O)n(C)c(=O)n2C | 5 |
| Cn1cc(Cl)c(C(=O)NC2CCCC2)n1 | 6 |
